Experiment [1] is described as follows: qHTS assay for small molecules that induce genotoxicity in human embryonic kidney cells expressing luciferase-tagged ATAD5 (AID 651632). Note: nearly all actives have a fitted effect of over 15% in size. Note: potency is the fitted concentration of half-maximal effect. Put shortly: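 HEK293T cells carrying a luciferase reporter tagged to ATAD5 were exposed to compound or DMSO vehicle for 16 hr at 37C, 5% CO2. Amplite was added, and after 30 min at room temperature luciferase activity was read as a marker of ATAD5 induction.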
A general note: In qHTS, concentration-response curves come from the screen itself.

A short description of experiment [2]: qHTS assay for small molecules that induce genotoxicity in human embryonic kidney cells expressing luciferase-tagged ATAD5 - cell viability (AID 651634; calls by dose curve; note: nearly all actives have a fitted effect of over 25% in size; note: potency is the fitted concentration of half-maximal effect). Put shortly:
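HEK293T cells expressing luciferase-tagged ATAD5 were exposed to compound or DMSO for 15.5 hr at 37C, 5% CO2. Viability was then read as live-cell protease activity by CellTiter-Fluor fluorescence after 30 min at 37C.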

Experiment [3] can be described thus: qHTS assay for small molecule disruptors of the mitochondrial membrane potential - cell viability (AID 720634; calls by dose curve; note: nearly all actives have a fitted effect of over 20% in size; note: potency is the fitted concentration of half-maximal effect). Put shortly:
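HepG2 cells seeded overnight at 37 C, then exposed to compound or DMSO for 1 hr at 37 C, 5% CO2. m-MPI dye added, then CellTiter-Glo for 30 min at room temperature; viability read as ATP luminescence.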

Experiment [4] can be described thus: qHTS assay for small molecule disruptors of the mitochondrial membrane potential (AID 720635). Note: potency is the fitted concentration of half-maximal effect. Put shortly: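 HepG2 cells (2,000/well) attached overnight at 37C, then took compound for 1 hr at 37C, 5% CO2. Mito-MPS dye was added for 30 min; fluorescence was read at 490/535 nm (monomers) and 540/590 nm (aggregates).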
The nature of experiment [5]: qHTS assay to test for compound auto fluorescence at 590 nm (red) in HepG2 cells (AID 720674). Put shortly: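 Compound auto-fluorescence is scored relative to Rose Bengal sodium, measured at 540/590 nm in live HepG2 cultures after 1 hr compound contact (37 C, 5% CO2).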
Experiment [6] is described as follows: qHTS assay to test for compound auto fluorescence at 535 nm (green) in HepG2 cells (AID 720675).
Experiment [7] is described as follows: qHTS assay to test for compound auto fluorescence at 460 nm (blue) in HEK293 cells (AID 720678). Put shortly: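 HEK293 cells (2,000/well, medium with 10% dialyzed FBS) attached 4-5 hr, then exposed to compound overnight at 37C, 5% CO2. Blue fluorescence read at 405/460 nm, with triamterene as reference fluorophore.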
Experiment [8] is described as follows: qHTS assay to test for compound auto fluorescence at 590 nm (red) in HEK293 cells (AID 720679). Put shortly: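 HEK293 cells (2,000/well, 10% dialyzed FBS) attached 4-5 hr, then dosed with compound or DMSO and incubated overnight at 37C, 5% CO2. Red fluorescence read at 540/590 nm, Rose Bengal sodium as reference fluorophore.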
The nature of experiment [9]: qHTS assay for small molecule agonists of the p53 signaling pathway - cell viability (AID 651633; calls by dose curve; note: nearly all actives have a fitted effect of over 30% in size; note: potency is the fitted concentration of half-maximal effect). Put shortly:
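p53RE-bla cells, seeded at 4,000 per well and rested 5 h at 37 C/5% CO2, received compounds in DMSO for 16 h at 37 C. CellTiter-Glo was then added, and luminescence was read after 30 min at room temperature to gauge cytotoxicity.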

Results filed as inconclusive are left out. Active and inactive are the calls of the source. Unless noted, calls come from the whole dose curve; as a rule, active = well fitted curve in the direction sought with a large enough effect in the repeat runs; inconclusive = weak or mixed curves; inactive = no such curve, though single readings can be large; an effect the other way counts as inactive or inconclusive.
% is set by controls: 0 for no effect and ±100 for the full control effect.

For the compound `Cc1ccc(Nc2nccc(N(C)c3ccc4c(C)n(C)nc4c3)n2)cc1S(N)(=O)=O`, the Potency entry in experiment [1], in [3] and in experiment [7] was “inactive” each time. The Potency in [2] was 26.6 µM (active); in experiment [4], 0.75 µM (active). Besides, the result in [5], in experiment [6] and in [8] was inactive.
With `CCCc1c(OCCCOc2ccc(OCC(=O)O)cc2)ccc(C(C)=O)c1O`, the Potency entry in experiment [1] and in experiment [7] was “inactive” in each case. Further, the compound was classed as inactive in [5] and in experiment [6].
With `CC(=O)Oc1ccc2c(c1)CC[C@@H]1[C@@H]2CC[C@]2(C)[C@@H](O)CC[C@@H]12`, the Potency result in experiment [1], in [2] and in experiment [7] was “inactive” throughout. The Potency in experiment [4] is 8.41 µM (active). Also, the compound was called inactive in [6] and in experiment [8].
Regarding `c1cc[c]([Bi]([c]2ccccc2)[c]2ccccc2)cc1`, the Potency result in experiment [1], in [2] and in experiment [7] was “inactive” each time. Also, in [4], the Potency was 24.3 µM (active). The call in [5], in [6] and in [8] was inactive.
Turning to `Cc1nccn1-c1ccc(Sc2cccc(C3(C(N)=O)CCOCC3)c2)cc1`, the Potency result in experiment [9], in experiment [2], in experiment [4] and in [7] was “inactive” in each case. Moreover, the result in [5], in [6] and in experiment [8] was inactive.
With `NC(=O)Nc1ccc(Cl)c(Cl)c1`, the Potency entry in [1], in experiment [2], in experiment [3] and in experiment [7] was “inactive” each time. Besides, in experiment [4], the Potency is 48.4 µM (active). The call in experiment [6] and in experiment [8] was inactive.
`CC(C)(O)c1ccccc1CC[C@@H](SCC1(CC(=O)O)CC1)c1cccc(/C=C/c2ccc3ccc(Cl)cc3n2)c1`: the Potency in experiment [9] was 13.3 µM (active). The Potency result in experiment [2], in experiment [3] and in experiment [7] was “inactive” in each case. The result in [5], in [6] and in experiment [8] was inactive.
For `CC1=C(/C=C/C(C)=C\C=C\C(C)=C\C(=O)O)C(C)(C)CCC1`, the Potency entry in [1], in experiment [2], in experiment [3] and in experiment [7] was “inactive” each time. The result in experiment [5], in experiment [6] and in experiment [8] was inactive.
With `CSc1ccc(Oc2ccc(S(N)(=O)=O)cc2CN(C)C)cc1C`, the Potency result in [1] and in [7] was “inactive” in each case. The outcome in experiment [5], in experiment [6] and in experiment [8] was inactive.
As for `CC1C2CC(CC2C2CCCC(O)C2)C1(C)C` (stereo unspecified), the Potency result in experiment [1], in [2] and in experiment [7] was “inactive” in each case. Moreover, the Potency in [4] is 27.3 µM (active). Also, the result in [5], in experiment [6] and in experiment [8] was inactive.
For `COc1cc2c(cc1OC)-c1cc(=Nc3c(C)cc(C)cc3C)n(C)c(=O)n1CC2`, the Potency entry in experiment [1] and in experiment [7] was “inactive” throughout. In addition, in [2], the Potency is 29.8 µM (active). In addition, the compound was called inactive in [5] and in experiment [6].
Consider `CCCCCCCCCCCCCCC[C@H](O)[C@@H](N)CO`, for which the Potency result in [1], in experiment [2], in experiment [3] and in experiment [7] was “inactive” each time. Moreover, the outcome in [5], in [6] and in experiment [8] was inactive.
Turning to `COC(=O)[C@@H]1CC2=CC(=O)CC[C@]2(C)[C@@]23O[C@@H]2C[C@@]2(C)[C@@H](CC[C@@]24CCC(=O)O4)[C@H]13`, the Potency result in experiment [1], in [2], in experiment [3] and in experiment [7] was “inactive” throughout. The outcome in [5], in experiment [6] and in experiment [8] was inactive.
Take `O=C(CCCN1CCN(c2ccc(F)cc2)CC1)NC1c2ccccc2CSc2ccccc21` (stereo unspecified): the Potency result in experiment [1], in [3] and in experiment [7] was “inactive” each time. Further, the outcome in experiment [5], in experiment [6] and in [8] was inactive.
Consider `N#C/C(=C1/SC[C@@H](c2ccc(Cl)cc2Cl)S1)n1ccnc1`, for which the Potency entry in [1], in [2] and in [7] was “inactive” each time. Also, the Potency in [4] is 26.6 µM (active). For the same compound, the call in experiment [5], in [6] and in experiment [8] was inactive.
For the compound `Nc1ccc(C(=O)OCCCOC(=O)c2ccc(N)cc2)cc1`, the Potency result in experiment [9], in experiment [3] and in experiment [7] was “inactive” in each case. Moreover, the Potency in experiment [4] was 27.3 µM (active). Further, the outcome in experiment [5] and in experiment [6] was inactive.
Take `Brc1cc(-c2ccc(Br)c(Br)c2Br)cc(Br)c1Br`: the Potency entry in experiment [1], in experiment [2], in [3] and in experiment [7] was “inactive” in each case. Also, the call in experiment [5], in experiment [6] and in experiment [8] was inactive.
As for `Nc1ccc(Cl)cc1[N+](=O)[O-]`, the Potency entry in experiment [1], in experiment [3] and in experiment [7] was “inactive” in each case. The Potency in [4] was 53.9 µM (active). Besides, the compound was classed as inactive in experiment [5], in experiment [6] and in [8].
For `CCCOc1ccc(S(=O)(=O)N2CCN(CC)CC2)cc1-c1nc2c(CC)n(Cc3ccccn3)nc2c(=O)[nH]1`, the Potency entry in experiment [1], in [2], in [3] and in [7] was “inactive” in each case. In addition, the compound was classed as inactive in experiment [5], in experiment [6] and in [8].
`CCCCC(CC)C(=O)OCCOCCOCCOCCOC(=O)C(CC)CCCC` (stereo unspecified): the Potency result in experiment [1], in experiment [2] and in experiment [7] was “inactive” throughout. Besides, the outcome in experiment [5] and in [6] was inactive.
As for `Cc1ccc(/C=N/n2c(-c3ccccc3)csc2=S)cc1`, the Potency result in experiment [1], in experiment [2] and in experiment [7] was “inactive” each time. In addition, the Potency in experiment [4] is 18.8 µM (active). The call in experiment [5] and in [6] was inactive.
With `COCCOC(=O)C1=C(C)NC(C)=C(C(=O)OC/C=C/c2ccccc2)C1c1cccc([N+](=O)[O-])c1` (stereo unspecified), the Potency result in [1], in experiment [2] and in experiment [7] was “inactive” in each case. In addition, the values for the Potency in experiment [3] and in [4] were 9.44 µM (active) and 10.6 µM (active), respectively. Also, the compound was classed as inactive in experiment [5], in experiment [6] and in experiment [8].
`CC(=O)OCC(=O)[C@@]12OC(C)(C)O[C@@H]1C[C@H]1[C@@H]3C[C@H](F)C4=CC(=O)C=C[C@]4(C)[C@@]3(F)[C@@H](O)C[C@@]12C`: the Potency result in experiment [9], in experiment [2], in experiment [3] and in [4] was “inactive” in each case. Moreover, in experiment [6], the fluorescence, % of fluorescein control was -0.0438% [at 18.6 µM] (inactive). Further, the fluorescence, % of triamterene in [7] was -0.188% [at 18.6 µM] (inactive).
In the case of `NC(=O)N(O)[C@@H]1COc2cc(OCc3ccccc3)ccc21`, in experiment [1], the Potency was 1.54 µM (active). The Potency entry in [2] and in experiment [7] was “inactive” each time. Moreover, the call in experiment [5], in experiment [6] and in experiment [8] was inactive.
On to `O=C(Nc1ccccc1)Nc1ccccc1`, for which the Potency entry in experiment [1], in experiment [2] and in experiment [7] was “inactive” throughout. For the same compound, in experiment [4], the Potency was 1.73 µM (active). Moreover, the call in [5], in experiment [6] and in [8] was inactive.
With `CC(C)c1nnc2ccc(-c3ocnc3-c3cc(F)ccc3F)cn12`, the Potency entry in experiment [9] and in experiment [7] was “inactive” each time. Besides, the call in experiment [6] and in experiment [8] was inactive.

The values are drawn from PubChem BioAssay (Tox21).
